Data reported in PubChem BioAssay (EPA / NIEHS).
Values joined by “and” are separate entries in the source; they are usually repeats but may differ in a detail not shown here. Equal values may be shown once. Active and inactive are the calls of the source. How the source made its calls: active means hit-call score of the fitted dose curve at least 0.9, where 1 is the maximum; inactive means score below 0.9.

Tested on: not listed separately
Assay: CCTE_Padilla_ZF_Score.Any: CCTE's 144 Hour Post-fertilization zebrafish Assay Score for Any Mortality or Malformation, Padilla Lab (AID 2284416)
Method in brief: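 Wild-type zebrafish embryos with chorions, one per well in 10% Hanks' from 6–8 hpf, dosed in sealed plates at 26 C, 14:10 h light:dark; rinsed at 5 dpf; blinded scoring at 6 dpf for death or malformation, versus DMSO.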
In the case of O=C(O)CCC(F)(C(F)(F)F)C(F)(F)F, the outcome is reported as “inactive”.
For O=C(O)C(F)(F)C(F)(F)C(F)(F)C(F)(F)C(F)(F)C(F)(F)F, the AC50 was 98900 nM (active).
For O=C(O)C(F)(F)C(F)(F)C(F)(F)C(F)(F)C(F)(F)C(F)(F)C(F)(F)C(F)(F)C(F)(F)C(F)(F)F, the AC50 was 3350 nM (active).

Tested on: TTR (gene 7276)
Assay: CCTE_GLTED_hTTR_0.125uM: CCTE's human Transthyretin (hTTR) Inhibition Assay, with 0.125uM TTR, Great Lakes Toxicology and Ecology Division (GLTED) Lab (AID 2284431);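 further: hits lower the fluorescence signal relative to DMSO baseline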
Method in brief: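 TTR at 0.125uM incubated 2 h with test chemical; displacement of bound ANSA read by fluorescence (ex 380, em 475). Activity is signal loss versus DMSO baseline.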
In the case of O=[N+]([O-])c1ccc(O)c([N+](=O)[O-])c1, the AC50 is reported as 0.155 µM (active).
With CCCCCCCCc1ccc(O)cc1 the AC50 was 1.2 µM (active).
In the case of COP(=S)(OC)Oc1ccc(Sc2ccc(OP(=S)(OC)OC)cc2)cc1, the AC50 is reported as 0.537 µM (active).
For O=C1C(Cl)=C(Cl)C(=O)c2ccccc21, the AC50 was 3.67 µM (active).
With COc1cc(-c2ccc(N)c(OC)c2)ccc1N the AC50 was 104 nM (active) and 2.64 µM (active).
In the case of CCOP(=S)(OCC)Oc1nc(Cl)c(Cl)cc1Cl, the AC50 is reported as 0.376 µM (active).
For ClC(Cl)=C(Cl)C(Cl)=C(Cl)Cl, the AC50 was 9.92 µM (active).
With O=C(O)C(F)(F)C(F)(F)C(F)(F)C(F)(F)C(F)(F)C(F)(F)F the AC50 was 0.236 µM (active).
In the case of CC(C)(c1ccccc1)c1ccc(O)c(C(C)(C)c2ccccc2)c1, the AC50 is reported as 0.241 µM (active).
With COP(=O)(OC)O/C(=C\Cl)c1cc(Cl)c(Cl)cc1Cl the AC50 was 1.18 µM (active).
With CCOP(=S)(OCC)SCSP(=S)(OCC)OCC the AC50 was 1.57 µM (active).
In the case of O=C(O)C(F)(F)C(F)(F)C(F)(F)C(F)(F)C(F)(F)C(F)(F)C(F)(F)C(F)(F)C(F)(F)C(F)(F)F, the AC50 is reported as 0.783 µM (active).
In the case of CC(C)(C)CC(C)(C)c1ccc(O)cc1, the AC50 is reported as 13.1 µM (active).
In the case of CCC(C)(C)c1ccc(O)c(C(C)(C)CC)c1, the AC50 is reported as 3.18 µM (active).
In the case of Oc1ccc(-c2ccccc2)cc1, the AC50 is reported as 2.83 µM (active).
